The record followed here is PubChem BioAssay (NCI).

SMILES strings stand for the structures. Compounds without any hit were thinned out: in the full panel of roughly 83,000, 20% have a hit.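 Cells were grown in 96-well plates and exposed to the test compound at a single concentration for 48 hours; results are reported as percent growth, with values below 10 considered active.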 Values without a mark were called inactive. Activity calls are given as the source filed them.

What all share (assay): NCI-60 one-dose screen, 48 h (100 = growth as untreated, 0 = no growth, -100 = all killed)
Experiment [1] has as its system NCI-H322M lung. The settings on record: 10 µM unless noted.
The test system of experiment [2] is HOP-62 NSCLC. The settings on record: 10 µM unless noted.
Experiment [3] relates to HOP-92 NSCLC. The settings on record: 10 µM unless noted.
The subject of experiment [4] is NCI-H522 lung. The settings on record: 10 µM unless noted.
Experiment [5] deals with K-562 leukemia. The settings on record: 10 µM unless noted.
The subject of experiment [6] is SF-295 CNS. The settings on record: 10 µM unless noted.
For experiment [7], the system named is HCT-15 colon. Conditions: 10 µM.
Experiment [8] has as its system SNB-19 CNS. The settings on record: 10 µM unless noted.
Experiment [9] has as its system LOX IMVI melanoma. Conditions: 10 µM unless noted.
Experiment [10] deals with TK-10 renal. Conditions: 10 µM unless noted.
Experiment [11] relates to CCRF-CEM leukemia. Conditions: 10 µM unless noted.
In experiment [12] the test system is SR leukemia. Conditions: 10 µM.
In experiment [13] the test system is IGROV1 ovarian. Conditions: 10 µM.
Experiment [14] concerns HCC-2998 colon. Conditions: 10 µM unless noted.
Experiment [15] has as its system EKVX NSCLC. The settings on record: 10 µM unless noted.
Experiment [16] deals with MOLT-4 leukemia. The settings on record: 10 µM.
The test system of experiment [17] is RPMI-8226 leukemia. The settings on record: 10 µM unless noted.
The test system of experiment [18] is SK-MEL-5 melanoma. The settings on record: 10 µM unless noted.
In experiment [19] the test system is NCI-H226 lung. The settings on record: 10 µM unless noted.

In the case of `Oc1c(Br)cc(Br)cc1Br.[Cu+2]`, the growth in experiment [1] was 88.3%; in experiment [2] it was 121%; in [3], 90.5%; in experiment [4], 88.7%; in experiment [5] it was 107%; in [6] it was 97.6%. The growth in [7] was 108%; in experiment [8], 118%; in experiment [9] it was 89%; in experiment [10], 117%; in experiment [11] it was 101%; in [12], 90.8%. Further, the growth in experiment [13] was 105%; in experiment [14], 95.8%.

With `COc1cc(C2CC(=O)Nc3nc(N)[se]c32)c(OC)c2c1OCO2` (centres undefined), the growth in [1] is 22.6%; in [2], 32.7%; in [3] it was 105%; in experiment [4], 99.1%; in experiment [6], 6.71% (active); in experiment [8], 51.9%. Moreover, the growth was 104% in [9]; 94.4% in experiment [15]; 109% in [10]; 104% in experiment [11]; 117% in experiment [16]; 107% in [12]. The growth in [17] was 119%; in experiment [13], 83.6%.

On to `O=C(CCc1ccco1)NC1CCN(CC2(c3ccc(Cl)cc3)CCC2)CC1`, for which the growth in experiment [1] is 34.7%; in experiment [2] it was 39.3%; in experiment [3], -21.9% (active); in experiment [4], -22.2% (active); in experiment [5], 3.19% (active); in experiment [6], -46.5% (active). In addition, the growth was 18.7% in experiment [7]; 15% in [8]; -9.97% (active) in [18]; -0.211% (active) in experiment [10]; -11.7% (active) in experiment [16]; -24.6% (active) in [12]. Also, the growth in experiment [13] is 30.1%; in [14], 11.4%.

With `CC(C)(C)[Si](C)(C)OC1[C@@H](O[Si](C)(C)C(C)(C)C)[C@@H](CNC(=O)NC(=O)CF)O[C@H]1n1cnc2c(NC(=O)Nc3ccccc3)ncnc21` (some centres undefined), the growth was 104% in experiment [1]; 87.1% in experiment [2]; 48.5% in [3]; 37.7% in [5]; 79.5% in [6]; 80.7% in [7]. Besides, the growth in experiment [11] was 4.8% (active); in experiment [16], -13.4% (active); in [12], -22.6% (active); in experiment [17], 24.6%; in experiment [14], 46.3%.

Consider `COC[CH2][Hg][C]#[C][Hg][CH2]COC`, for which the growth was 116% in experiment [1]; 98.5% in [2]; 111% in experiment [3]; 96.9% in [4]; 96.7% in experiment [5]; 97.1% in [7]. In addition, the growth in experiment [8] was 108%; in experiment [9], 17.5%; in experiment [10] it was 119%; in [16], 79.8%; in experiment [12], 8.96% (active); in experiment [13], 80.2%. Further, in experiment [14], the growth was 103%.

On to `Nc1ccc(N)c2c1Oc1ccccc1O2`, for which the growth is 97.2% in experiment [1]; 95.5% in [2]; 74.8% in experiment [3]; 92.1% in experiment [5]; 101% in experiment [6]; 105% in [7]. Also, the growth in [8] was 104%; in experiment [18], 72.6%; in experiment [9] it was 90.3%; in [15], 92.1%; in [10], 131%; in [16], 81.6%. In addition, the growth was 6.91% (active) in experiment [13] and 108% in experiment [14].

Take `CCOc1cc(/C=N\Nc2nnc(C)n2N)c(C)cc1N(CCCl)CCCl`: the growth is 11.3% in experiment [1]; 22.6% in experiment [2]; -17.4% (active) in experiment [3]; 15% in [4]; 7.77% (active) in experiment [5]; -26.6% (active) in experiment [6]. Moreover, the growth in experiment [7] is 25.5%; in [18], -47.3% (active); in experiment [10] it was 31%; in [11], 4.43% (active); in experiment [16], -9.42% (active); in experiment [12], -12.6% (active). In addition, the figures for the growth in experiment [17], in experiment [13] and in experiment [14] were -37.9% (active), 12.3% and 3.97% (active), respectively.

Regarding `CCOc1c(Cl)cc(CNC(C)C(O)c2ccccc2)cc1OC` (centres undefined), the growth in experiment [1] was 92%; in [2], 73.3%; in [3] it was 27%; in experiment [5], 13.9%; in experiment [6] it was 48.4%; in experiment [7], 47.1%. For the same compound, the growth in experiment [8] is 91.6%; in [18], 82.7%; in [9] it was 57.1%; in experiment [10], 90.5%; in [11], 77.7%; in experiment [16], 41.9%. In addition, the growth in [12] was 10.8%; in experiment [17], 71.7%; in [13], 66%; in experiment [14], 81.3%.

In the case of `Cc1cccc(N=C2c3cc([N+](=O)[O-])ccc3-c3c2cc([N+](=O)[O-])cc3[N+](=O)[O-])c1`, the growth in experiment [19] was 80.1%; in experiment [2], 61.7%; in experiment [5] it was 23.1%; in experiment [6], 97.8%; in experiment [7] it was 34.2%; in [8], 82.5%. Also, the growth was 39.3% in experiment [9]; 75.4% in experiment [15]; 56.1% in experiment [10]; 21.4% in [11]; 27.5% in experiment [16]; -8.81% (active) in experiment [17].

In the case of `Oc1ccc(Br)cc1CN1CCN(Cc2ccc(Cl)cc2)CC1`, the growth was 103% in [1]; 57.6% in experiment [2]; 24.8% in [3]; -84.4% (active) in experiment [4]; -34.3% (active) in [5]; 59.7% in experiment [7]. Moreover, the growth in experiment [8] is 87.8%; in experiment [18], -3.7% (active); in experiment [9], 19.7%; in [10], 106%; in experiment [12] it was 22.7%; in experiment [17], 16.7%.

Turning to `CC12CC[C@H](O)C=C1/C(=N/O)CC1C2CCC2(C)C1CC[C@@H]2O` (some centres undefined), the growth in experiment [19] is 97.1%; in experiment [2], 96.4%; in experiment [4], 90.1%; in experiment [8], 104%; in experiment [18], 103%; in experiment [9], 94.3%. Besides, the growth in experiment [15] is 89.6%; in [10], 102%; in experiment [13], 94.4%.
